IP6K1 inh: Primary qHTS assay for small molecule inhibitors of Inositol hexaphosphate kinase 1 (IP6K1) | Inositol hexakisphosphate kinase 1 (Homo sapiens), Q92551 | IP6K1 kinase, ADP-Glo luminescence, 2 h; hits give low values | activity change, % (series mostly up to about 58 µM) | 140,000 compounds, 0.81% hits; in the data active = activity change below about -25%; note: % is set by controls: 0 for no effect and ±100 for the full control effect
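ADP-Glo luminescence measures ADP made by human IP6K1 during a 2 h RT reaction with ATP/IP6 (mix at 1.3 mM/130 uM); top library doses 57.5 and 19.1 uM final.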
KDM5B inhibitor: Primary screen for KDM5B Histone Demethylases FDH-coupled qHTS. Lysine-specific demethylase 5B (Homo sapiens), Q9UGL1. KDM5B demethylase, FDH-coupled NADH fluorescence (FDH is formaldehyde dehydrogenase). Potency, µM (series often up to 57.7 µM), hits mostly inhibitors. 220,000 compounds, 2.6% hits; active = well fitted inhibition curve with a large enough effect; inconclusive = small, poorly fitted or top-dose-only effect; inactive = no such curve, though single readings can be large or run the other way; note: potency is the fitted concentration of half-maximal effect; 0% is about no effect; nearly all actives have a fitted effect of over 70% in size
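qHTS format, multiple compound concentrations. Buffer 50 mM HEPES pH 7.5/0.01% Tween-20; 200 nM KDM5BΔAP final; 10 min compound preincubation; substrate-mix levels 12.5 µM peptide, 25 µM α-KG, 0.25 mM NAD⁺; 30 min RT; ΔRFU.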
Numbers without * were called inactive; i = inactive; u = inconclusive; x = not tested or not shown. A selection: hits, their analogues and other compounds. The true share with any hit is near 2.8%.

SMILES	IP6K1 inh	KDM5B inhibitor
N#Cc1cccc(C(=O)N2CC(COc3ccccc3)C3(C2)CN(c2ccccc2)C3)c1 (stereo not drawn)	0	35µM*
COc1cccc2c1ccn2CC(=O)NCC1CCC(C(=O)O)CC1 (stereo not drawn)	x	i
CCNC(=O)/C=C/c1ccc(C(=O)OC)cc1	x	i
O=C(CSC1=Nc2ccccc2C2=NC(c3ccccc3)C(=O)N12)Nc1ccc(F)cc1 (stereo not drawn)	x	i
CCC(=O)N1c2ccccc2CC1C(=O)NCc1ccc(CC)cc1 (stereo not drawn)	24	i
O=C(NCc1cccc(F)c1)C1=NO[C@@H]2CN(Cc3ccc(F)cc3)C[C@H]12	-12	i
CC(=O)N1CCN(c2ccc(NC(=O)COc3ccc(C)cc3)cc2Cl)CC1	x	i
O=C(c1cccc(O)c1)N1CC=C(c2cnc3cnc(-c4ccccc4)cn23)CC1	-7	28µM*
CCn1nccc1C(=O)N1CCC(Nc2nccnc2OC)CC1	0	28µM*
COc1cc(-c2cc3c(nc2-c2ccccc2)nc(C(=O)NCCN(C)C)n3C)ccn1	10	i
CN(C)Cc1nnc(C2CC(NC(=O)c3ccc4ncccc4c3)C2)n1C (stereo not drawn)	17	i
CN(C)c1cccc(C(=O)NC2CCCN(c3cc(-c4ccc(F)cc4)[nH]n3)C2)c1 (stereo not drawn)	2	u
Cc1noc(-c2cccn3c(CNC(=O)c4c[nH]c5ccccc45)nnc23)n1	32	u
N#C/C(=C/c1cccc(NC(=O)c2ccc(Cl)cc2)c1)c1ccccn1	x	i
COc1ccc(C(=O)N2CCC3(C2)C(=NC2CCCCC2)NC(=O)N3c2cccnc2)cc1 (stereo not drawn)	-15	i
COc1cc2c(cc1OC)C(C[C@H]1CN(C(=O)C(=O)O)CC[C@H]1CC(=O)O)=NCC2	0	i
COc1ccc(NC(=O)N2CCc3c(c4ccccc4n3C)C2)cc1	-20	25µM*
O=C(Cn1ccn2nc(-c3ccccc3)c(CO)c2c1=O)N1CCCc2ccccc21	14	i
CCCCCn1c(NCCCO)nc2c1c(=O)[nH]c(=O)n2C	x	i
COc1ccc(CC(=O)N2CC(=O)N(C3CCCCC3)CC(O)C2)cc1 (stereo not drawn)	-4	x
COc1cccc(CC(=O)NCc2nnc3cc(-c4nc(C(C)C)no4)ccn23)c1	1	28µM*
CCOc1ccc(-c2cc3c(=O)n(CCNC(=O)c4ccc(C#N)cc4)ccn3n2)cc1	-8	20µM*
C=CCNC(=O)c1ccc(-c2nnc3ccc(NC(=O)C4CCC4)cn23)cc1	-5	22µM*
O=C(NC1CCN(c2nc3ncccc3o2)CC1)c1cccc(Cl)c1	11	28µM*
O=C(Cc1c[nH]c2ncc(-c3ccc(Oc4ccccc4)cc3)cc12)N1CCOCC1	-7	40µM*
SMILES	IP6K1 inh	KDM5B inhibitor
CCOCCCNC(=O)N1CCC(c2noc(-c3cnccn3)n2)C1 (stereo not drawn)	-12	i
O=c1cc(N2CCOCC2)oc2c(NC3CCOCC3)nccc12	-18	35µM*
Cc1nn2c(c1-c1cccnc1N1CCOCC1)N(CC1CCOCC1)CCC2	13	u
N#Cc1ccc(S(=O)(=O)N2CCc3c(nc(-c4ccc(F)cc4)[nH]c3=O)C2)cc1	5	i
CC(C)C[C@@H]1N[C@H](C(=O)NC2CCCC2)Cc2cn(CC3CC3)c3cccc1c23	-9	u
Cc1cccc(-n2cc(CN3CCN(c4cc(N)nc(N)n4)CC3)cn2)c1	-3	i
CC(C(=O)NCc1ccccc1Cl)n1ccc2cc(S(=O)(=O)N3CCCCC3)ccc21 (stereo not drawn)	37	i
O=C(c1ccc(F)cc1)N1CCCN(c2nc3ncccc3o2)CC1	-8	u
Cc1ccccc1OCCNN	x	i
CCc1cccc(CC)c1NC(=O)c1ccc2c(c1)CCC2	x	i
CS(=O)(=O)N1CCC(C2CCN(C(=O)c3ccc4nc[nH]c4c3)C2)CC1 (stereo not drawn)	11	i
O=C(Nc1cccc(-c2nnc3n2CCCC3)c1)c1ccc[nH]c1=O	18	i
CC1(C)CNC(=O)c2nc(CCN3CCCc4ccccc43)[nH]c2C1	-13	16µM*
CC(C)N(Cc1ccccc1)C(=O)COC(=O)c1cc(Cl)ccc1Cl	x	i
Cc1nn2c(c1-c1ccccc1[S+](C)(=O)[O-])N(Cc1ccccc1)CCC2	6	i
O=C1Nc2ccc(-c3ccco3)cc2C(=O)N2CCN(C(=O)c3ccccc3)C[C@H]12	8	35µM*
COC(=O)CNC(=O)c1nc(-c2ccc(F)cc2)c2ccccn12	8	40µM*
O=C(COC(=O)c1ccc2c(c1)NC(=O)CS2)NCc1ccccc1	x	i
Cc1cc(-c2cc3c(cn2)CN(Cc2ccccc2F)CCN3)ccn1	-7	35µM*
Cc1noc(-c2ccn3c(CNC(=O)C(C)c4ccccc4)nnc3c2)n1 (stereo not drawn)	21	28µM*
COc1ccc2[nH]c3c(c2c1)CCN(C)C31CCN(C(=O)c2cn(C)cn2)CC1	-3	25µM*
Cc1nc2nc(SCC(=O)NCc3ccccc3)nn2c(C)c1Cc1ccccc1Cl	4	u
Cc1c(C(=O)O)oc2c1-c1nn(Cc3ccc(Cl)cc3)cc1CC2	-19	u
CC(C)(C(=O)NCC(c1ccccc1)N1CCCC1)c1ccccc1 (stereo not drawn)	x	i
O=[S+]1([O-])CCN(Cc2ccc(-c3cnc4c(OCc5ccccc5)nccn34)cc2)CC1	8	22µM*
SMILES	IP6K1 inh	KDM5B inhibitor
O=C(CC1CCCC1)NCCC1CCN(C(=O)Nc2cc(F)ccc2F)CC1	-3	i
O=C(C1CCCCC1)N1CC(c2nnc(-c3ccncc3)o2)C2(CCOCC2)C1 (stereo not drawn)	20	i
Cc1ccccc1C1C=C(c2ccccc2)OC(c2ccccc2)=C1C=O (stereo not drawn)	x	i
CC(C)(C)Nc1nc(Nc2ccc(C(N)=O)cc2)cc(N)c1C#N	-12	x
COc1cccc(-c2cccc(C(=O)N3CCCC3C(=O)N3CCC(C#N)CC3)c2)c1 (stereo not drawn)	0	x
COc1ccc(-c2cnc3[nH]cc(CC(=O)NC4CCC(O)CC4)c3c2)cc1 (stereo not drawn)	-14	u
CSc1ccc(CN(C)CC(=O)NC(=O)NCc2ccccc2)cc1	x	i
CC(=O)N1CCc2c(c3ccccc3n2C)C1	3	25µM*
Cc1ccccc1CNC(=O)c1cc2cn(C(C)C)cc2s1	12	18µM*
C[C@@H]1C[C@H]2O[C@@H]2/C=C\C=C\C(=O)Cc2c(Cl)c(O)cc(O)c2C(=O)O1	-27*	x
COc1ccc2nc(NC(=O)c3ccc4c(c3)NC(=O)CS4)sc2c1	x	i
CN(c1ccccc1)c1cc(=O)c2ccnc(-c3ccnn3C)c2o1	-4	u
Cc1ccc(-c2cc3c(=O)n(CCNC(=O)c4nn(C)c5ccccc45)ccn3n2)c(C)c1	0	28µM*
COc1ccc(NS(=O)(=O)c2ccc3c(c2)[C@H]2C=CC[C@H]2[C@@H](c2ccc(C(=O)O)cc2)N3)cc1	-58*	u
Cc1ccc(CNC(=O)c2cc(NC(=O)C(C)C)cc3nc(C)ccc23)cc1	12	u
CN(C)C[C@@H]1CN(c2ncccn2)C[C@H]1NC(=O)Cc1cccc(Cl)c1	12	u
Cn1nccc1CN1CCC12Cc1ccccc1NC2=O (stereo not drawn)	-6	i
CC(=O)NC1(C)CCN(Cc2cccc(-c3cccc4ncccc34)c2)C1 (stereo not drawn)	-3	40µM*

High-throughput results from PubChem BioAssay.
